In the library only some 1.6% were active in any assay of this set; here they are far more common.
Sa ugtP lethal: growth inhibition of S. aureus ugtP deletion strain; S. aureus RN4220 ugtP deletion, OD600 growth, 16 h; growth inhibition, % (concentration not given with the values); hit rate 0.54% among 330,000; in the data active = growth inhibition above about 68%
RN4220 kill: S. aureus RN4220 growth inhibition; inhibition, % (test concentration not listed); hit rate 0.33% among 330,000; OD600, 16 h; in the data active = inhibition above about 85%
BJeLR viability: kills HRASV12-expressing BJeLR cells; BJeLR (HRASV12) viability, CellTiter-Glo ATP luminescence, 48 h; inhibition, % (no concentration beside the values); AID 1554; hit rate 0.17% among 300,000; in the data active = inhibition above about 50%
Mtb hypoxia rep: reduces hypoxia-regulated biosensor signal in M. tuberculosis; fluorescence inhibition, % (test concentration not listed); hit rate 0.1% among 300,000; M. tuberculosis hypoxia-regulated fluorescent reporter, fluorescence; in the data active = fluorescence inhibition mostly above about 23%, no sharp cut-off; inactive = mostly below about 17%
RecA intein inh: blocks M. tuberculosis RecA intein splicing | AID 2221 | hit rate 0.75% among 290,000 | P9WHJ3 | inhibition, % (no concentration beside the values) | cell-free RecA intein splicing, fluorescence; in the data active = inhibition above about 30%
Target sequence (P9WHJ3 whole entry, looked up): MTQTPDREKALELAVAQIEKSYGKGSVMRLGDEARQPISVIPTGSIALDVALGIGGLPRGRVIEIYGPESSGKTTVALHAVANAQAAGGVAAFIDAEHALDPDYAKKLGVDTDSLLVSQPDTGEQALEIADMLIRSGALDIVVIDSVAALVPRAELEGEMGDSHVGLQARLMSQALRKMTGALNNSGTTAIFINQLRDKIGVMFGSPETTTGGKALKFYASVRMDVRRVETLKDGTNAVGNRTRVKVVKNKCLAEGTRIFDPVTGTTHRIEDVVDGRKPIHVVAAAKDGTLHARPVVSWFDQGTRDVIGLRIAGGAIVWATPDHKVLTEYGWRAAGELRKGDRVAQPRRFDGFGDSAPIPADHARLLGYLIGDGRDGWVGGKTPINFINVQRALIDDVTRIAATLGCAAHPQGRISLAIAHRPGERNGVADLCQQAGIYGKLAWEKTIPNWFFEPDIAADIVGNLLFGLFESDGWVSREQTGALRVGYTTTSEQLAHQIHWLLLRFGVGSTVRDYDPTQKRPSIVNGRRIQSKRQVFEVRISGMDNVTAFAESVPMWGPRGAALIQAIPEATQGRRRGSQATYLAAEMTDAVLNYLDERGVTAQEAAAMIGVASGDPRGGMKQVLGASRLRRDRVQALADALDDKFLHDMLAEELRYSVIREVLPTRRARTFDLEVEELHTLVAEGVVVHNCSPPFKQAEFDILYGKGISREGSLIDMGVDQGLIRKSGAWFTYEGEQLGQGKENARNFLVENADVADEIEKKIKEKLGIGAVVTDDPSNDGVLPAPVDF
CCHF vOTU inh-1: blocks the CCHF virus ovarian tumor domain protease; CCHFV vOTU protease, Pep-AMC fluorescence; inhibition, % at 11.5 µM; hit rate 0.55% among 370,000
CCHF vOTU inh-2: confirmation of CCHF virus vOTU protease inhibitors | shares compounds with CCHF vOTU inh-1 | Recombinant CCHFV vOTU, Pep-AMC fluorescence | inhibition, % at 11.5 µM | hit rate 17% among 1,900 | AID 686976
A number is an active result; 0 = inactive; - = not tested or not shown. Rule as the data show it, unless noted: active = inhibition above about 30%; inactive = the rest.

SMILES	Sa ugtP lethal	RN4220 kill	BJeLR viability	Mtb hypoxia rep	RecA intein inh	CCHF vOTU inh-1	CCHF vOTU inh-2
COc1ccccc1NC(=O)COC(=O)c1ccc([N+](=O)[O-])s1	0	0	0	0	0	79.9	100.0
CCCC(=O)NC1=C(Cl)C(=O)c2ccccc2C1=O	-	-	-	-	-	93	83
CCCCCc1c(-c2ccc(Cl)cc2)ncn1CCc1ccccc1OC	-	-	-	-	-	37.1	0
N#Cc1c(-c2ccccc2)nc(SCc2cccc(Cl)c2)[nH]c1=O	0	0	0	0	0	32	0
Cc1ccc(C2CC(=O)N3CN(c4ccc(Br)cc4)CSC3=C2C#N)o1 (configuration not stated)	0	0	0	0	0	29.6	0
CC(=O)Oc1cc(C)c(Cl)c2c(OC(C)=O)cc(C(C)=O)c(O)c12	-	-	-	-	-	32.0	0
CCOC1OC(C(=O)NCc2nc3ccccc3[nH]2)=CC(c2ccc(C(F)(F)F)cc2)C1CCCO (configuration not stated)	0	0	-	0	-	-	-
O=C(CCc1ccccc1)Nc1ccncc1	0	0	0	0	0	50	0
S=c1[nH]nc(-c2cc(-c3ccccc3)n[nH]2)n1N=C/C=C/c1ccco1	0	0	-	0	-	-	-
O=C(NN=C/C=C/c1ccco1)C(O)c1ccccc1 (configuration not stated)	0	0	-	0	-	-	-
CCCCn1c(NS(=O)(=O)c2ccc(C)cc2)c(C(=O)OCC)c2nc3ccccc3nc21	-	-	0	-	0	94.7	0
O=c1c(O)c(-c2ccc(O)cc2)oc2cc(O)cc(O)c12	0	0	0	-	0	31	0
COC(=O)C(Cc1ccccc1)NC(=O)C1CC1C(NC(=O)OCc1ccccc1)c1ccccc1 (configuration not stated)	0	0	-	0	-	-	-
O=C(CSc1nnc(-c2ccccc2)n1Cc1ccco1)Nc1ccc(OCc2ccccc2)cc1	-	-	-	-	-	32	0
CCOc1ccc2noc3c2c1C(=O)c1ccccc1-3	-	-	0	-	0	86.6	36.7
Cc1ccc(S(=O)(=O)/N=C2/NC(=O)/C(=C/c3ccc(Br)o3)S2)cc1	0	0	0	0	0	36	0
O=C(NC(=S)Nc1ccc(F)c(Cl)c1)C1CC1	0	0	0	0	0	0	-
CCn1c(SCC(=O)Nc2nc(-c3ccc(C)cc3)cs2)nnc1-c1ccccc1	0	0	0	0	0	0	-
CC(=O)Nc1ccc(NC(=O)c2ccc(S(=O)(=O)N3CCCCCC3)cc2)cc1	-	-	-	-	-	42.5	0
CC1CCc2c(sc(NC(=O)c3ccco3)c2C(=O)O)C1 (configuration not stated)	0	0	0	0	0	32	0
Cc1cc(C)c(NC(=O)COC(=O)c2ccc([N+](=O)[O-])s2)c(C)c1	0	0	0	0	0	54.3	0
COC(=O)C1=C(c2cccc(C#N)c2)CC2CCC1N2C(=O)NCCOc1ccccc1Cl (configuration not stated)	0	0	-	0	-	-	-
CCCC=C(CCC)C(NP(=O)(c1ccccc1)c1ccccc1)c1ccccc1 (configuration not stated)	0	0	-	0	-	-	-
C(=Cc1sc(Nc2ccccc2)n[n+]1-c1ccccc1)c1ccccc1	0	0	-	0	-	-	-
CCCOP(=O)(OCCC)C(Nc1cccc(C(F)(F)F)c1)c1ccc(C)cc1 (configuration not stated)	0	0	0	0	0	0	-
SMILES	Sa ugtP lethal	RN4220 kill	BJeLR viability	Mtb hypoxia rep	RecA intein inh	CCHF vOTU inh-1	CCHF vOTU inh-2
Cc1ccc(Cc2c(-c3cccc(Br)c3)nc3ccc(Cl)cn23)cc1	-	-	-	-	-	40	0
O=c1[nH]c2c(s1)C(c1ccco1)C1C3CCC(C3)C1S2 (configuration not stated)	0	0	0	0	0	32.5	0
CCOc1ccccc1NC1=C(Cl)C(=O)N(c2ccc(OC)cc2)C1=O	0	0	0	0	0	0	-
CN1C(=O)C2C(C1=O)C(c1ccc(F)cc1)N1C(=O)c3ccccc3NC(=O)C21 (configuration not stated)	0	0	-	0	-	-	-
COC(=O)C1=C(c2ccc(-c3ccccc3)c(F)c2)CC2CCC1N2C(=O)NC1CC1 (configuration not stated)	0	0	-	0	-	-	-
CCOCCCn1c(N)c(C(=O)Nc2sc3c(c2C(=O)OC)CCCC3)c2nc3ccccc3nc21	0	0	0	0	0	30.9	0
C#Cc1ccc(C2C=C(C(=O)NC3CC3)OC(OCC)C2CCCO)cc1 (configuration not stated)	0	0	-	0	-	-	-
O=C(CCCN1C(=O)/C(=C/c2ccccc2)SC1=S)Nc1ccc(C(=O)O)c(O)c1	-	-	0	-	38	30	0
Cc1ccc(-c2nc3ccc(Cl)cn3c2Cc2ccccc2C(F)(F)F)cc1	-	-	-	-	-	32	0
CCCN(C(=O)c1cn(CCC)c2ccccc12)c1ccc(Oc2cccnc2)cc1	-	-	-	-	-	38	0
CC(CC(=O)Nc1ccccn1)=NNC(=O)c1ccc(C)cc1	0	0	-	0	-	-	-
C=C1C(C)C2C(Cc3ccccc3)NC(=O)[C@]23OC(=O)C=CC(O)CCCC(C)CC=CC3C1O (some centres not stated)	0	0	-	0	-	-	-
CC1CN(C(C)CO)C(=O)c2cccc(NC(=O)Nc3ccc4c(c3)OCO4)c2OC1CN(C)C(=O)Nc1ccccc1 (configuration not stated)	0	0	-	0	-	-	-
COc1cc(C=NNC(=O)c2cccs2)ccc1O	0	0	-	0	-	-	-
C=CC[C@@H](CC(=O)N[C@@H](CO)Cc1ccccc1)C(=O)N[C@H](COC(=O)[C@@H](CC=C)CC(=O)OC(C)(C)C)Cc1ccccc1	0	0	-	0	-	39.4	0
CCOc1ccc2nc(N(CCCN(C)C)C(=O)c3ccc4c(c3)CCCC4)sc2c1	0	0	0	0	0	0	-
O=C(CN1C(=O)/C(=C/c2ccco2)SC1=S)Nc1ccc(C(=O)O)c(O)c1	0	0	0	0	0	36	0
COc1ccccc1CCn1cnc(-c2ccccc2)c1CC(C)C	-	-	-	-	-	45.1	0
CC1CCN(C(=O)c2ccc(CNS(=O)(=O)c3ccc(C(C)(C)C)cc3)cc2)CC1	0	0	-	0	-	32.6	0
C[C@@H]1CCCCO[C@H](CN(C)C(=O)Cc2ccccc2)[C@@H](C)CN([C@H](C)CO)C(=O)c2cc(NC(=O)Nc3ccccc3)ccc2O1	-	-	-	-	-	31	0
CC(C)(C)C=NNC(=O)C1CC1	0	0	-	0	-	-	-
CN(C)S(=O)(=O)N1CCCN(S(=O)(=O)N(C)C)CC1	0	0	0	0	0	44.0	0
O=c1cc(-c2ccc(O)c(O)c2)oc2c1ccc1ccccc12	0	0	-	0	-	34	0
O=C(OCc1ccccc1)C(=C(O)c1ccccc1Br)c1ccc(-c2ccccc2)cn1	0	0	-	0	-	-	-
Cc1[nH]nc2c1[C@@H](c1ccccc1[N+](=O)[O-])C(C#N)=C(N)O2	0	0	0	0	0	0	-
CCOC(=O)C1C2COc3ccc(Br)cc3C2N2C(=O)CN(Cc3ccc(C)cc3)C(=O)[C@@]12C (some centres not stated)	0	0	-	0	-	-	-

Source: PubChem BioAssay
